# Source: PubChem
# Only some compounds are listed: those with a hit (about 4.1% of all), similar ones and a draw of the others.
# ALR inh = inhibitors of human ALR sulfhydryl oxidase, primary screen, biochemical, H2O2 detection, HRP-luminol luminescence, single point; purified ALR, DTT oxidation; AID 485317, 2010; actives 3.8% (n = 290,000); inhibition, % (test concentration not listed);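 active = mean replicate inhibition above about 79%, with every replicate also reaching it, limit read from the data; inconclusive = only one of the two criteria met; inactive = mean below limit and not every replicate reaching it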
# M18AAP inhibitor = PfM18AAP inhibitors, malaria aminopeptidase, primary screen, biochemical, QFRET, recombinant enzyme. M18 aspartyl aminopeptidase (Plasmodium falciparum 3D7). H-Glu-NHMec fluorogenic cleavage. inhibition, % at 7.35 µM. actives 1.2% (n = 290,000). AID 1822, 2009;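 active = inhibition above the campaign mean inhibition over all tested compounds plus 3 SD, cut at about 28% in these data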
# IDE cell inh = human IDE inhibitors in live cells, primary screen, fluorescence polarization, HEK cells, FAbetaB substrate. FAbetaB cleavage. inhibition, % at 5.59 µM. actives 0.41% (n = 320,000). Insulin-degrading enzyme (Homo sapiens), P14735;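 active = percent inhibition above the average of all tested compounds plus 3 SD, set per screening campaign, cut at about 16% in these data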;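 also: IDE supplied by intact live HEK cells; FP after avidin binding of uncleaved biotin substrate so inhibition keeps polarization high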
# Target sequence (P14735 whole entry, looked up): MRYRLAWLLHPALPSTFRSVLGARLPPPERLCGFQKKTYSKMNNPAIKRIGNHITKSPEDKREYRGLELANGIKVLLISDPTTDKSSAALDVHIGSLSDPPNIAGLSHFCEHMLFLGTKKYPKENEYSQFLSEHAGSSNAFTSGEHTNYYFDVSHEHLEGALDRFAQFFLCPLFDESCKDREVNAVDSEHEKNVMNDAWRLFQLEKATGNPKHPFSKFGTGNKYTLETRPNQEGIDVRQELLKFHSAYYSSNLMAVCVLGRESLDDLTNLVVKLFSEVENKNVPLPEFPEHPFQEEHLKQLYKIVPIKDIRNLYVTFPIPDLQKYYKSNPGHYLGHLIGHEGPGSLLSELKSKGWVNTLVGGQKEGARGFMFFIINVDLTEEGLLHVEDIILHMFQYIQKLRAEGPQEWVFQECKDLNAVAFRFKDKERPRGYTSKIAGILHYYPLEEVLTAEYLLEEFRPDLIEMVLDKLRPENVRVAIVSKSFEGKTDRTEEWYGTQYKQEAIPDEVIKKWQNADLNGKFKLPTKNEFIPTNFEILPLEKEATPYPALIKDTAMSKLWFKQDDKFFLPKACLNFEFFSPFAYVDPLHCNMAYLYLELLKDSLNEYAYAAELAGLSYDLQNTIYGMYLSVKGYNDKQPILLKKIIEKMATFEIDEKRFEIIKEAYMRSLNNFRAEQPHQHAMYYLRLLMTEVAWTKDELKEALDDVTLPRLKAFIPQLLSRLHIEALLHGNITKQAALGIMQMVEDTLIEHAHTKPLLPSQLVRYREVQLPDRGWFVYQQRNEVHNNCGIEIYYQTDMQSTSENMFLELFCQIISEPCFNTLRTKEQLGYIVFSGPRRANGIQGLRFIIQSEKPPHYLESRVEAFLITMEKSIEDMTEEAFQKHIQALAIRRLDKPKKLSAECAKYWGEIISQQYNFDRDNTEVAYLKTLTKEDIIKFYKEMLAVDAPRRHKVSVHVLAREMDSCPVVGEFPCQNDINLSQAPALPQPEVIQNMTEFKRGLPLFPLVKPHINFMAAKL
# CaV13 FRET inh = Primary screen for inhibitors of IQ motif and Ca2+-dependent inactivation inhibitor domain binding in CACNA1D, Förster resonance energy transfer in living cells, …. HEK cells, CFP/YFP FRET ICDI-IQ, plate reader, 10 min; percent FRET-ratio fall versus neutral wells. inhibition, % at 12.3 µM. actives 0.098% (n = 340,000). AID 743397;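 active = mean replicate inhibition of at least 30% and at least 1% of replicates passing that level; inconclusive = only one of the two criteria is met; inactive = neither criterion is met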
# IDE cell activ = human IDE activators in live cells, primary screen, fluorescence polarization, HEK cells, FAbeta-B substrate | actives 0.073% (n = 340,000) | activation, % at 5.96 µM | FAbeta-B cleavage; 0% vehicle, 100% cell-free pure enzyme wells;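 active = activation above the mean of all tested compounds plus 3 SD, set per screening campaign, cut at about 17% in these data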
# PolyA inh = polyadenylation inhibitors in yeast reporter cells, primary screen, luminescence, S. cerevisiae; S. cerevisiae SKY197-pL101 polyadenylation reporter, beta-gal luminescence; efflux-impaired pdr1/pdr3 knockout yeast; score 100 = 6 SD above DMSO; activity score, % at 12 µM; actives 0.02% (n = 300,000); AID 1875, 2009;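 active = lowest replicate activity score at least 50, where 100 means six control SD above control mean; inconclusive = lowest score under 50 but half or more replicates reach 50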;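 also: yeast exposed to compound for 9 h at 30 °C; higher score means more reporter readthrough which indicates perturbed polyadenylation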
# A number is an active result; i = inactive; ? = inconclusive; nt = no result given.
SMILES,ALR inh,M18AAP inhibitor,IDE cell inh,CaV13 FRET inh,IDE cell activ,PolyA inh
C/C(=N\Nc1nc(C)cc(-c2ccccc2)n1)c1ccc(O)cc1,96,i,i,i,i,i
CC(=O)N1CCN=C1SCc1cccc(C(F)(F)F)c1,99,i,i,i,i,i
CCOc1ccc(-c2cn(-c3ccc(OC)cc3)c(SC)n2)cc1,i,i,17,i,i,i
Cc1ccccc1Cn1c(C)nc2ccccc21,i,i,i,i,i,i
Oc1cc(-c2ccccc2)c2ccccc2c1,99,i,i,i,i,i
COc1ccc(C(=O)NC2CCCc3ccccc32)c(OC)c1OC (centres undefined),i,i,i,i,i,i
CC1CN(S(=O)(=O)c2ccc(C(=O)Nc3nccs3)cc2)CC(C)O1 (centres undefined),i,i,i,i,i,i
Cc1ccc(C(=O)C2CCN(CC(=O)Nc3ccc(N(C)C)cc3)CC2)cc1,98.1,i,i,i,i,i
NC(=O)C1CCN(C(=O)CCSCc2ccc(Cl)c(Cl)c2)CC1,i,i,i,i,i,i
C/C(=N\O)c1ccc2c3ccccc3n(C)c2c1,i,i,i,i,i,i
COc1ccc(N(CC(=O)NCc2ccccc2)S(=O)(=O)c2c(C)n[nH]c2C)cc1,i,i,i,i,i,i
Cc1nc2ccc(Br)cn2c1NC(C)(C)C,95,i,i,i,i,i
CC(=O)Nc1sc(NC(=O)c2ccccc2)nc1-c1cccs1,98,i,i,i,i,i
COc1ccc(N2CCN(C(=O)COC(=O)c3ccc(Cl)nc3)CC2)cc1,i,nt,i,i,i,nt
O=C(NNC(=S)Nc1ccccc1Cl)c1ccccc1Cl,89.5,i,i,nt,i,i
O=C(CCN1C(=O)/C(=C/c2ccccc2Cl)SC1=S)Nc1ccccc1C(=O)O,98,i,i,i,i,i
CSc1ccc(CNc2ncc(-c3cccc([N+](=O)[O-])c3)n2C)cc1,98,i,i,i,i,i
COc1ccc(C(=O)NCc2nnc(SCC(=O)c3ccc(F)cc3)n2C)cc1OC,93.7,nt,i,i,i,i
CCOc1ncccc1C(=O)N(CC)CC(=O)NCc1ccc(F)cc1,i,i,i,i,i,i
Cc1ccc(NC(=O)CSc2nc(-c3ccco3)nc3cc(=O)[nH]n23)c(Cl)c1,99,i,i,i,i,i
NC(=O)C1=C(c2ccccc2)c2ccccc2C1=O,nt,nt,nt,i,i,nt
C[C@H](NC(=O)c1ccco1)C(=O)Nc1cccc([N+](=O)[O-])c1,nt,i,i,i,i,i
Cc1c(Cc2ccccc2)sc(/N=C/c2c(O)ccc3ccccc23)c1C(N)=O,i,42,i,nt,i,i
Cc1csc(NC(=O)CSC2=NCCS2)n1,99,i,i,i,i,i
Cc1ccc(CN2CCSc3ccc(C(=O)N4CCOCC4)cc32)cc1,99,i,i,nt,i,i
SMILES,ALR inh,M18AAP inhibitor,IDE cell inh,CaV13 FRET inh,IDE cell activ,PolyA inh
COc1ccc(/C=N\NC(=O)c2ccc(=O)[nH]n2)cc1O,100,i,i,i,i,i
S=C(NCCCN1CCOCC1)Nc1ccc(N2CCOCC2)cc1,nt,i,i,i,i,i
Cc1ccc(-c2csc(NC(=O)c3cccc(C)c3)c2C(=O)O)cc1,i,nt,i,i,i,?
CCCCNC(=O)N(O)C1N(/N=C/c2cccs2)C(=S)SC1(C)C (centres undefined),i,i,i,i,i,i
CSCCC1(C(=O)O)NC(c2ccccc2O)C2C(=O)N(C(C)C)C(=O)C21 (centres undefined),i,i,i,39,i,i
Cn1c(-c2cccc(Br)c2)cnc1NCc1cccnc1,85.4,i,i,i,i,i
Brc1cc2c(cc1COc1ccc(-c3nn[nH]n3)cc1)OCO2,98.1,i,i,i,i,i
Cc1ccccc1NC(=O)NC1CCCCC1C (centres undefined),i,i,i,i,i,i
c1ccc2[nH]c(CCCc3nc4ccccc4[nH]3)nc2c1,i,i,i,i,i,i
COc1ccc(C(=O)CSc2n[nH]c(-c3ccco3)n2)cc1,i,i,i,i,i,i
C=Cc1ccc(Cn2c(C)c(C(=O)NCc3cccc(C(F)(F)F)c3)sc2=O)cc1,nt,nt,nt,i,nt,nt
COc1ccccc1N1CCN(C2CCC(C)CC2)CC1 (centres undefined),i,i,i,50,i,i
CC(=O)NS(=O)(=O)c1ccc(NC(=O)c2ccccn2)cc1,i,i,i,i,i,i
COC(=O)C1=C(C)N(Cc2ccc(C(F)(F)F)cc2)C(=NCC2CC2)NC1c1cccc(Cl)c1 (centres undefined),nt,nt,nt,i,nt,nt
Cc1ccc2nc(NCCO)nc(-c3ccccc3)c2c1,98,i,i,i,i,i
Cc1ccsc1C(=O)Nc1ccccc1N1CCCC1,98.7,nt,i,i,i,i
COc1cc(OC)c(NC(C)C(=O)NCc2ccccc2)cc1Cl (centres undefined),93.5,i,i,i,i,i
Oc1ccc(/C=N\Nc2cc(N3CCOCC3)nc(N3CCOCC3)n2)c(O)c1,85,i,i,i,i,i
O=C(CSc1nnc(-c2ccncc2)n1Cc1ccco1)Nc1cccc(O)c1,i,i,i,i,i,i
COc1cccc(-c2nc3nc(C)cc(C)n3c2NCc2ccccc2)c1,nt,nt,nt,i,nt,nt
COc1ccc(CNc2ncc(-c3ccc(F)cc3)n2C)c2ccccc12,i,i,i,i,i,i
CC(C)(C)S(=O)(=O)/C(C#N)=N/Nc1ccc(Cl)cc1,99,i,i,i,i,i
CCc1ccc2oc(-c3ccc(NC(C)=O)cc3)nc2c1,96,i,i,i,i,i
O=C(NC1CC1)c1sccc1-n1cccc1,99.6,i,i,i,i,i
CCC(O)c1cnc(OCc2ccccc2)nc1OCc1ccccc1 (centres undefined),nt,nt,nt,i,nt,nt
O=C(NNc1nc2ccc(F)cc2s1)c1cccc(F)c1,98.2,i,i,i,i,i
COc1cc(N=Nc2ccccc2C(=O)O)ccc1O,98,i,i,i,i,i
